This note sets out measurements from PubChem BioAssay AID1259240 (Keith Lab, Institute of Cancer Science, University of …, 2017).

Each structure is given as a SMILES string. Calls of active or inactive are those of the source. Cut-off read from the data, not from the text of the source: active = fold change mostly below about -2 (no sharp cut-off); inactive = mostly above about -1.8.

The test can be described thus: TERT promoter activity modulators, primary screen, cell-based, luciferase reporter, human (AID 1259240). Particulars: A2780 TERT promoter luciferase reporter, 16 h; at 20 µM, fold versus average of vehicle-only wells.
As for `CC1CCC(NS(=O)(=O)c2cccc3cccnc23)CC1` (centres undefined), the fold change was -2.05 (active).

For the compound `C=CCn1c(NCCN(CC)CC)nc2c1c(=O)[nH]c(=O)n2C`, the fold change was 1.22 (inactive).

For the compound `COc1ccccc1-c1cc(N)n(S(=O)(=O)c2ccc([N+](=O)[O-])cc2)n1`, the fold change was -1.09 (inactive).

For the compound `Cn1c2ccccc2c2cnn(CC(=O)NCCc3c[nH]c4ccccc34)c(=O)c21`, the fold change is 1.23 (inactive).

As to `CCCN(CCC)S(=O)(=O)c1ccc2c(c1)oc(=O)n2CC(=O)OCC`, the fold change is -1.16 (inactive).

In the case of `CC1CCCCC1NC(=O)c1cc2c(s1)-c1ccccc1OC2` (centres undefined), the fold change is -2.96 (active).

As for `Nc1ccc(-c2nc3cc(N)c(Cl)cc3[nH]2)cc1`, the fold change is -4.84 (active).

On to `Cn1c2ccccc2c2cnn(CC(=O)N3CCN(C4CCCCC4)CC3)c(=O)c21`, for which the fold change is -1.05 (inactive).

In the case of `NC(=O)C1CCN(c2nc3ccccn3c(=O)c2/C=C2/SC(=S)N(CC(=O)O)C2=O)CC1`, the fold change was -1.43 (inactive).

As for `CC1CN(C2=NC(=O)/C(=C/c3ccccc3Br)S2)CC(C)O1` (centres undefined), the fold change was -1.41 (inactive).

As to `Cc1nc2ncccn2c1-c1csc(Nc2ccc(Cl)cc2)n1`, the fold change is -2.31 (active).

Turning to `COc1ccc2cc3c(N)nn(C(=O)c4cncc(Br)c4)c3nc2c1`, the fold change is -1.5 (inactive).

Regarding `COc1ccc(C2CC(=O)Nc3cc(OC)cc(OC)c32)c(OC)c1` (centres undefined), the fold change is -1.41 (inactive).

In the case of `CCn1c(SCC(=O)N2CCCc3ccccc32)nnc1-c1c[nH]c2ccccc12`, the outcome was inactive.

As for `COc1ccc2cc3c(N)nn(C(=O)CN4CCOCC4)c3nc2c1`, the fold change was -1.27 (inactive).

In the case of `COc1ccc(N2CN=c3s/c(=C4\C(=O)N(C)c5ccccc54)c(=O)n3C2)cc1`, the fold change is -1.56 (inactive).

On to `COc1ccc(S(=O)(=O)n2nc(-c3ccc(OC)cc3OC)cc2N)cc1`, for which the fold change is 1.19 (inactive).

Turning to `CCOC(=O)c1nn(-c2ccc(OC)cc2)c(=O)c2c(NC(C)=O)scc12`, the fold change is 1.14 (inactive).

With `c1csc(CSc2nnc3sc4ccccc4n23)c1`, the fold change was 1.26 (inactive).

As for `Cn1c(-c2ccc(N)cc2)nc2cc(N)ccc21`, the fold change was -1.51 (inactive).

With `O=C(Nc1nnc(N2CCCCC2)s1)Nc1ccccc1Cl`, the fold change is -2.93 (active).

On to `Cc1nnc(NC(=O)Cn2c(=O)sc3ccccc32)s1`, for which the fold change is -1.03 (inactive).

With `O=C(CSc1nnc2c(n1)[nH]c1ccccc12)c1ccc(Br)cc1`, the fold change was 1.22 (inactive).

`COc1cc(Cl)cc(OC)c1NC(=O)Nc1ccc2snnc2c1`: the fold change was -1.47 (inactive).

`CCOC(=O)C1CCN(c2c(N(C)C3CCCCC3)c(=O)c2=O)CC1`: the fold change was 1.32 (inactive).

As to `Cc1ccc(Nc2nc3ccccc3n3cnnc23)cc1`, the fold change is 1.11 (inactive).

Consider `CCOC(=O)CNc1c(N(C)C2CCCCC2)c(=O)c1=O`, for which the fold change is -1.1 (inactive).

For `COc1ccc(-c2c(C)oc3c(CN4CCN(C)CC4)c(O)ccc3c2=O)cc1`, the fold change is 1.02 (inactive).

As for `CCCCNc1c(N2CCN(C(=O)OCC)CC2)c(=O)c1=O`, the fold change is 1.31 (inactive).

Turning to `Cn1c(=O)c2c(SCC(=O)Nc3ccc(F)cc3)nc(-c3ccco3)nc2n(C)c1=O`, the fold change was 1.12 (inactive).

Turning to `CCOC(=O)CNC(=O)CSc1nc(C)nc2c1c(=O)n(C)c(=O)n2C`, the fold change is 1.49 (inactive).

As for `O=C(NCCCN1CCCC1)c1ccc2nc(N3CCOCC3)sc2c1`, the fold change was -1.09 (inactive).

`Cc1ccc(-n2c(-c3ccco3)nc3c(cnn3-c3ccccc3C)c2=O)cc1F`: the fold change is -1.09 (inactive).

Take `Cc1nc2c3ccccc3n3c(CCCC(=O)NCc4ccccn4)nnc3n2n1`: the fold change was -1.25 (inactive).

Consider `Cc1nnc(SCc2nc(-c3ccc(Cl)cc3)no2)n1-c1ccccc1`, for which the fold change was -1.9 (inactive).

Regarding `NC(=O)c1c(NC(=O)CN2C(=O)c3ccccc3S2(=O)=O)sc2c1CCCC2`, the fold change was 1.23 (inactive).

On to `OCCn1c(-c2ccc(Br)cc2)cn2c3ccccc3nc12`, for which the fold change was -1.06 (inactive).

Turning to `CCOCCCNc1nc2c(-c3ccccc3)nnn2c2ccccc12`, the fold change was 1.12 (inactive).

On to `Cc1ccc(NC(=O)CSc2nc3c(c(=O)[nH]2)CCC3)cc1F`, for which the result was inactive.
